Rows were chosen to be rich in hits. Some 21% of all compounds tested hit in one or more screens of this group.
Pf growth 48h: inhibits P. falciparum growth in the first generation, 48 h. P. falciparum luciferase growth in erythrocytes, 48 h. 5.9% of 310,000 active. Potency, µM (doses to about 28.7 µM), without a hit: at the highest dose activity change, negative = inhibition, hits mostly inhibitors. AID 504832; also: potency is read from the fitted curve at half-maximal effect; % is scaled to controls: 0 for no effect and ±100 for the full control effect
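Compounds are pin-transferred into medium, infected erythrocytes (2% hematocrit, 0.1% parasitemia final) are added, and plates sit one parasite generation at 37 C in 5% CO2. Detection reagent is then added and luminescence measured.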
Pf growth 96h: P. falciparum growth inhibition at 96 hours; Potency, µM (top dose mostly 28.7 µM), inactives show top-dose activity change, negative = inhibition, hits mostly inhibitors; AID 504834; 6.9% of 320,000 active; P. falciparum luciferase reporter growth, 96 h; also: potency is read from the fitted curve at half-maximal effect; % is scaled to controls: 0 for no effect and ±100 for the full control effect
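Plates of compound plus infected erythrocytes (2% hematocrit, 0.05% parasitemia final) incubate 96 hours, 37 C, 5% CO2. Detection reagent added; reduced luminescence from the parasites' luciferase reporter flags inhibition.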
Cycloheximide cs: affects cycloheximide protein synthesis inhibition readout, counter-screen | max response, % | cell reporter, cycloheximide protein synthesis inhibition counterscreen | 12% of 300,000 active; in the data active = max response mostly above about 13%, no sharp cut-off; inactive = mostly below about 14%; also: read at 38.3 µM for the half of the compounds with a filed dose; 0% is about no effect
NS1 function inh: influenza NS1 inhibition; 0.4% of 270,000 active; Potency, µM (titrated, usually from 46.1 µM), for inactives: at the top dose activity, positive = more growth; calls by dose curve; also: potency is read from the fitted curve at half-maximal effect; actives are rising curves; nearly all actives have a fitted effect of over 50% in size
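Growth recovery, yeast-based: influenza A NS1 expressed in S. cerevisiae causes slow growth, and suppressors are detected by OD600. The parent strain without NS1 is used as positive control.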
SARS PLpro yeast-1: blocks SARS-CoV papain-like protease in a yeast assay | S. cerevisiae expressing SARS-CoV PLpro, growth rescue | Potency, µM (top dose mostly 32.9 µM), for the others: top-dose activity, positive = growth rescue, actives largely listed as activators | 0.19% of 330,000 active; calls by dose curve; also: potency is read from the fitted curve at half-maximal effect; 0% is about no effect; nearly all actives have a fitted effect of over 55% in size
Shiga toxin inh: blocks Shiga toxin action in Vero cells; AID 2315; Vero cells, Shiga toxin protein synthesis inhibition reporter; inhibition, % at 38.7 µM; 9.2% of 290,000 active; in the data active = inhibition mostly above about 28%, no sharp cut-off; inactive = mostly below about 43%; also: 0% is about no effect
SARS PLpro yeast-2: Inhibits SARS-CoV PLP in yeast, hit validation. shares compounds with SARS PLpro yeast-1. yeast expressing SARS-CoV PLpro, growth phenotype rescue. calls only. 19% of 1,000 active; call rule not given here
Active calls of the source: *; i = inactive; u = inconclusive; x = not tested or not shown; + = active, no number; [ ] = another dose, or the depositor's remark. Unless noted, calls follow the shape of the dose curve; as a rule, active = well fitted inhibition curve with a large enough effect; inconclusive = small, poorly fitted or top-dose-only effect, or another doubt; inactive = no such curve, though single readings can be large or run the other way.

SMILES | Pf growth 48h | Pf growth 96h | Cycloheximide cs | NS1 function inh | SARS PLpro yeast-1 | Shiga toxin inh | SARS PLpro yeast-2
O=C(CSc1nc(-c2ccco2)cc(C(F)(F)F)n1)Nc1ccc2c(c1)OCO2 | -1.3% | 7.2% | 1.3 | 1.2% | u | 2.8 | +
CC(Sc1n[nH]c(-c2ccccc2F)n1)C(=O)Nc1ccc(S(N)(=O)=O)cc1 (stereo not drawn) | u | u | x | x | u | x | i
NC(=O)C1CCN(C(=O)c2cc(Cl)c3c(c2)OCCO3)CC1 | x | x | x | x | 2.51µM* | x | i
OCC[C@H]1C[C@H](O)[C@@H](O)[C@@]2(CCCc3ccccc3O2)O1 | 16.7% | 46.4% | x | x | -16.0% | x | x
Cc1c(NC(=O)COc2ncnc3c(Cl)cc(Cl)cc23)c(=O)n(-c2ccccc2)n1C | 3.4% | 8.0% | -2.4 | -4.7% | u | 19.9 | i
COc1cc(/C=N/NC(N)=S)ccc1OCc1ccc(C)cc1 | u | u | 30.3* | 19.2% | u | 65.8* | +
CCCOc1ccc(/C=N/Nc2cc(N3CCOCC3)ncn2)c(O)c1 | 2.08µM* | -6.1% | -1.0 | -25.0% | 5.01µM* | -2.7 | +
NC(=S)N/N=C/c1ccc2c(c1)OCCO2 | 112.5% | -6.6% | 27.9* | x | 14.1µM* | 32.5 | +
O=C(NC1CC2CCCC(C1)N2C(=S)NCCc1ccccc1)C1CC1 (stereo not drawn) | -4.1% | 21.3% | -0.4 | -1.0% | -0.3% | -20.0 | x
CC(NC(=O)CN1CCN(c2ccccc2F)CC1)c1ccccc1 (stereo not drawn) | -4.7% | u | 0.6 | 3.7% | 25.2% | -7.3 | x
Cc1ccc(CN2CCN(/N=C/c3sccc3C)CC2)c(C)c1 | 13.3% | 20.1% | -0.9 | -10.5% | 11.2µM* | 8.0 | i
O=C1C2ON(c3ccccc3)C(c3ccncc3)C2C(=O)N1c1ccccc1 (stereo not drawn) | 10.9% | x | -3.2 | 5.7% | -0.4% | -5.3 | x
O=C(O/N=C1\CCS(=O)(=O)c2sccc21)c1ccccc1 | u | u | 0.9 | 2.8% | -5.0% | -9.8 | x
CCOc1ccc(-n2nc3c(=O)[nH]nc(C)c3c2C)cc1 | 11.2% | 1.7% | 1.3 | 4.1% | 11.1% | -4.2 | x
CCN(Cc1ccccc1)S(=O)(=O)c1ccc(C(=O)N2CCN(c3nc4ccccc4s3)CC2)cc1 | -0.5% | -6.5% | 0.1 | 5.1% | 2.82µM* | -6.7 | i
CCCC(=O)Nc1nc2ccc(NC(=O)c3ccc(Br)o3)cc2s1 | u | 25.9% | 8.4 | u | 1.1% | 44.1 | x
CCN1CCCC1CN(Cc1cc2c(C)cc(C)cc2[nH]c1=O)C(=O)NC1CCCCC1 (stereo not drawn) | 9.28µM* | x | -5.9 | 17.1% | u | -2.5 | i
OC1(c2cccc(C(F)(F)F)c2)CCN(Cc2nnnn2CCc2ccccc2)CC1 | u | 30.7% | 0.6 | -11.4% | u | -5.0 | i
COc1ccc(CCN2CC(C(=O)N3CCSCC3)CCC2=O)cc1 (stereo not drawn) | 15.1% | u | -0.8 | -4.9% | 6.1% | -9.2 | x
COc1ccc(C2=NNC(=O)CC2)cc1 | 6.5% | 0.0% | 5.3 | -6.2% | u | 7.0 | i
COc1cc2c(cc1CN1CCN(C(=O)c3cc(OC)c(OC)c(OC)c3)CC1)OCO2 | u | u | -0.7 | -9.2% | -3.8% | -3.7 | x
Cc1ccc(C(=O)OCC(=O)NC(=O)c2ccccc2)o1 | 3.1% | 34.7% | x | x | -3.0% | x | x
CCN1CCN(Cc2nc3ccc([N+](=O)[O-])cc3c(=O)n2-c2ccccc2F)CC1 | -14.9% | 27.8% | 13.6 | 2.2% | 0.8% | -2.2 | x
COc1ccc(S(=O)(=O)N2CCN(C(=O)c3cc(C)oc3C)CC2)cc1OC | 5.1% | u | x | x | -1.8% | x | x
O=C(CN1CCCCC1)c1ccc(OC(F)F)cc1 | 7.2% | -15.4% | -5.1 | 3.2% | u | -6.1 | i
COc1ccc(NC(=O)c2cccc3cccnc23)cc1S(N)(=O)=O | -16.3% | -7.1% | 7.7 | 8.8% | 5.7% | 27.9 | x
NC(=S)N/N=C\c1c2ccccc2cc2ccccc12 | -2.7% | -15.8% | -0.3 | 8.1% | 14.1µM* | 1.0 | i
Cc1ccc(C)c(Cn2c3ccccc3c3cnn(CC(=O)NCCCN4CCCCC4)c(=O)c32)c1 | u | -32.9% | -12.3 | 3.3% | -1.2% | -10.4 | x
